Only some compounds are listed: those with a hit (about 0.89% of all), similar ones and a draw of the others.
RPL19A TOR yeast: yeast TOR pathway RPL19A-GFP modulation; hit rate 0.3% among 330,000; S. cerevisiae RPL19A-GFP strain, flow cytometry, 3 h; active compounds read low; percent response vs DMSO, % at 10 µM;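 active = percent response vs DMSO below 50%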;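 note: median channel GFP fluorescence of the barcoded RPL19A-GFP strain; ratio of sample median GFP to plate DMSO average so 100% = DMSO; lower means less RPL19A-GFP as with rapamycin TOR inhibition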
AGP1 TOR yeast: alters AGP1-GFP fluorescence in TOR pathway yeast screen; S. cerevisiae AGP1-GFP multiplex flow cytometry, 3 h; GFP as percent of DMSO wells; GFP response vs DMSO, % at 10 µM; hit rate 0.02% among 320,000;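 active = GFP response relative to DMSO above a set limit, near screen average plus 3 SD, cut at about 150% in these data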;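 note: median GFP channel fluorescence of the gated AGP1 strain per well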
MEP2 TOR yeast: yeast TOR pathway MEP2-GFP modulation. hit rate 0.51% among 330,000. AID 2016. GFP response vs DMSO, % at 10 µM. S. cerevisiae MEP2-GFP strain, flow cytometry GFP, 3 h; 100% = DMSO control level;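 active = GFP response versus DMSO above a set limit, roughly screen mean plus 3 SD, cut at about 180% in these data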;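 note: median GFP fluorescence of the barcode-gated MEP2-GFP cells per well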
LAP4-GFP MLPCN: alters LAP4-GFP fluorescence in TOR pathway yeast screen | GFP response vs DMSO, % at 10 µM | hit rate 0.34% among 320,000 | AID 2023 | S. cerevisiae LAP4-GFP multiplex, flow cytometry GFP, 3 h; median GFP as percent of DMSO wells;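 active = GFP response vs DMSO above a set limit, about the screen mean plus 3 SD, cut at about 150% in these data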
CIT2 TOR yeast: modulators of TOR pathway CIT2-GFP in S. cerevisiae; AID 2029; GFP response vs DMSO, % at 10 µM; S. cerevisiae CIT2-GFP strain, flow cytometry, 3 h; 100 means same as DMSO wells; hit rate 0.065% among 320,000;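 active = GFP response relative to DMSO above a set limit, near the screen mean plus 3 SD, cut at about 150% in these data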;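 note: ratio of well median GFP fluorescence to mean of DMSO wells on the plate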
LAP4-GFP pick2: second confirmation of modulators of TOR reporter LAP4-GFP in yeast; shares compounds with LAP4-GFP MLPCN; S. cerevisiae LAP4-GFP strain, flow cytometry GFP, 3 h; GFP response vs DMSO, % at 10 µM; hit rate 20% among 590; AID 2621;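 active = GFP signal as percent of the solvent control above about 150%, meaning raised reporter expression, limit read from the data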;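 note: ratio of well median GFP fluorescence to plate DMSO mean so 100% = DMSO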
MEP2-GFP pick2: reconfirmed MEP2-GFP TOR pathway modulator in yeast | shares compounds with LAP4-GFP MLPCN | S. cerevisiae MEP2-GFP strain, flow cytometry GFP, 3 h | GFP response vs DMSO, % at 10 µM | hit rate 10% among 590 | AID 2622;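 active = GFP signal above 150% of the solvent control wells, that is a rise of more than half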;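 note: median channel GFP fluorescence of all gated yeast cells per well; ratio of median GFP to plate DMSO average so 100% = DMSO level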
RPL19A GFP CP2: reconfirmed modulator of RPL19A-GFP TOR reporter in yeast; shares compounds with LAP4-GFP MLPCN; S. cerevisiae RPL19A-GFP strain, flow cytometry GFP, 3 h; active compounds read low; 100% means same as DMSO wells; GFP response vs DMSO, % at 10 µM; hit rate 3% among 590; AID 2623;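 active = under 65% GFP response relative to DMSO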;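 note: median GFP channel fluorescence per well over the all cells gate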
CIT2 GFP CP2: reconfirmed modulator of CIT2-GFP TOR reporter in yeast | shares compounds with LAP4-GFP MLPCN | S. cerevisiae CIT2-GFP strain, flow cytometry GFP, 3 h; DMSO control wells read 100% | GFP response vs DMSO, % at 10 µM | hit rate 8% among 590;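 active = GFP response vs DMSO above about 150%, limit read from the data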;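 note: median green fluorescence per well over all gated yeast cells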
AGP1 GFP CP2: reconfirmed modulator of AGP1-GFP TOR reporter in yeast; shares compounds with LAP4-GFP MLPCN; S. cerevisiae AGP1-GFP strain, flow cytometry GFP, 3 h; percent response vs DMSO, % at 10 µM; 590 tested, under 10 active; AID 2643;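 active = over 150 percent of DMSO response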;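 note: median GFP channel fluorescence over all cells without mother daughter split; sample median GFP divided by mean DMSO control so 100% equals DMSO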
s288c autofluor: compound is autofluorescent in yeast s288c cells; shares compounds with LAP4-GFP MLPCN; S. cerevisiae s288c, 520 nm autofluorescence, flow cytometry, 3 h; active compounds read high; zero means same as solvent-only cells; fluorescence change (kMESF span) at 33 µM; 610 tested, under 10 active; AID 2757;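 active = fluorescence span over the dose series, or activity score, above about 33, limit read from the data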
s288c autofl DR: yeast s288c autofluorescence artifact in dose response; shares compounds with LAP4-GFP MLPCN; S. cerevisiae s288c parental, compound autofluorescence, flow cytometry, 3 h; fluorescence change (span) at 33 µM; 110 tested, under 10 active; AID 488829;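 active = fluorescence change span, or the activity score built from it, above 25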
TORC1 bypass gr: wildtype yeast growth loss with TORC1 bypass cells unaffected | shares compounds with LAP4-GFP MLPCN | S. cerevisiae BY4741 spot growth rating, 48-72 h; active compounds read low | growth rating (0-3) at 30 µM | 120 tested, under 10 active | AID 504456;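 active = growth rating at most 1 for wild type yeast while the TORC1 bypass strain still grows fully, rated 3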
* hit, by the source's call; ? = inconclusive; · = no result shown; [ ] = dose if it differs, or a comment.

SMILES	RPL19A TOR yeast	AGP1 TOR yeast	MEP2 TOR yeast	LAP4-GFP MLPCN	CIT2 TOR yeast	LAP4-GFP pick2	MEP2-GFP pick2	RPL19A GFP CP2	CIT2 GFP CP2	AGP1 GFP CP2	s288c autofluor	others
Cc1[nH]nc2c1C(C(C)C)C(C#N)=C(N)O2 (stereo not given)	90.6	97.5	98.2	93.0	98.3	·	·	·	·	·	·
O=C(NCc1ccco1)c1cc2ccc(O)cc2oc1=O	59.9	?	230.4*[may fluoresce violet]	73.8	?	·	·	·	·	·	·
Cc1nn(-c2ccccc2[N+](=O)[O-])c(=O)c2ccccc12	59.7	22.1	107.4	109.0	76.2	97.1	93.2	99.0	105.2	98.8	·
O=[N+]([O-])c1cc(Cl)cc(/C=N\Nc2ccccn2)c1O	52.2	45.8	121.7	146.5	74.4	179.4*	192.1*	82.2	165.5*	84.4	2.7
CCn1c(=O)c(C(=O)Nc2nc3ccccc3[nH]2)c(O)c2ccccc21	66.9	39.8	125.7	176.3*	84.5	·	·	·	·	·	4.44
COCCN(CC(=O)NCC1CCCO1)C(=O)CCC(=O)Nc1cc(C)on1 (stereo not given)	95.6	103.8	112.1	103.8	102.4	·	·	·	·	·	·
COc1ccc(NC(=O)N2CCCC2C(=O)NC2CCCC2)cc1 (stereo not given)	102.8	100.6	104.0	104.6	101.8	·	·	·	·	·	·
COc1ccc(C(=O)NNC(=O)CN2CCC(n3nnc4cc(C)ccc43)CC2)cc1	98.2	97.4	101.0	86.8	94.1	·	·	·	·	·	·
CCCCNCc1cc(Br)c(OCC(=O)N2CCOCC2)c(OC)c1	93.4	96.6	100.8	86.7	·	·	·	·	·	·	·
C/C(=N\NS(=O)(=O)c1ccc([N+](=O)[O-])cc1)c1ccc(NC(=O)c2ccco2)cc1	52.1	75.3	153.6	89.8	83.0	103.2	97.8	101.2	98.7	99.5	·
COc1ccc(NC2=C(Cl)C(=O)N(CCc3ccccc3)C2=O)c(OC)c1	91.6	97.3	87.5	122.7	81.7	·	·	·	·	·	0.1
COc1ccccc1N1C(=O)c2cccc3c(C(=O)O)ccc(c23)C1=O	90.2	93.7	94.4	91.7	89.6	·	·	·	·	·	0.2
C[C@@]12C(=O)Nc3ccc(Cl)cc3C(=O)N1[C@H]1c3ccccc3OC[C@@H]1[C@@H]2c1ccccc1	104.2	90.4	94.2	156.9*	85.7	132.3	120.5	95.9	91.8	97.8	·
CCOc1ccc(CCNC(=O)Cc2nn[nH]n2)cc1OCC	100.2	98.0	96.2	94.0	89.4	·	·	·	·	·	·
c1ccc(SCc2nc3ccccc3s2)nc1	97.3	90.5	108.4	117.0	90.2	·	·	·	·	·	·
O=C(OCn1ncc(Br)c(Br)c1=O)c1ccc(F)cc1	89.8	80.9	85.5	235.9*	·	·	·	·	·	·	0.61	s288c autofl DR=0.36;TORC1 bypass gr=2
COc1ccc(/C=C/C(=O)NC(=S)NNC(=O)c2cnccn2)cc1	98.4	92.6	121.7	224.7*	94.0	·	·	·	·	·	2.21	s288c autofl DR=0.57;TORC1 bypass gr=3
Cc1cc(C)c(NC(=O)COC(=O)C2CCC(=O)N2)c(C)c1 (stereo not given)	101.2	101.9	101.7	97.5	103.4	·	·	·	·	·	·
O=C1Nc2ccccc2/C1=C/c1cnc(-c2ccccc2)[nH]1	119.9	116.1	183.8*	169.2*	161.3*	111.2	141.5	102.5	133.5	99.8	·
CCOC(=O)C(=N/O)/C(C)=N/NC(=O)C(=O)Nc1ccc(Cl)cc1	104.4	118.5	101.9	112.2	106.1	·	·	·	·	·	·
CCCCOc1ccc(C(=O)NCC(=O)NCC(c2ccc(OC)cc2)N2CCOCC2)cc1 (stereo not given)	99.4	102.8	105.7	102.3	95.0	·	·	·	·	·	·
CCOC(=O)N1CCN(C(=O)c2ccc(S(=O)(=O)Nc3ccccc3)cc2)CC1	96.2	87.5	111.0	101.7	172.0*	107.7	104.8	100.9	101.8	98.6	·
Cc1ccc2nc3c(cc(C(=O)NCC4CCCO4)c(=N)n3CC3CCCO3)c(=O)n2c1 (stereo not given)	62.6	?	121.0	?	?	·	·	·	·	·	·
Nc1ccccc1C#Cc1ccc([N+](=O)[O-])cc1	91.5	96.1	94.7	117.8	86.8	·	·	·	·	·	·
CCCC1=C(C(=O)OCC)C(c2cccnc2)n2nc(C)nc2N1 (stereo not given)	93.5	102.9	91.4	103.2	104.2	·	·	·	·	·	·
SMILES	RPL19A TOR yeast	AGP1 TOR yeast	MEP2 TOR yeast	LAP4-GFP MLPCN	CIT2 TOR yeast	LAP4-GFP pick2	MEP2-GFP pick2	RPL19A GFP CP2	CIT2 GFP CP2	AGP1 GFP CP2	s288c autofluor	others
Cc1c(C)c2cccnc2c2ncccc12	90.0	69.1	89.0	182.7*	80.3	118.2	132.8	96.5	116.8	99.1	·
N#C/C(=C\c1ccc(N2CCOCC2)o1)c1ccccc1	99.8	88.9	110.9	121.0	91.2	·	·	·	·	·	·
CN(C)c1cccc(C(=O)N(C)C2CCCN(Cc3ccccc3F)C2)c1 (stereo not given)	99.2	96.6	97.2	100.1	98.4	·	·	·	·	·	·
O=C(Nc1ccc(Cl)cc1)ON=C1CCCC1	71.5	48.5	100.3	130.4	88.3	199.0*	149.8	84.9	223.9*	67.8	0.81
CCc1nc2ccccc2c(=O)n1NC(=O)c1c(O)c2cccc3c2n(c1=O)CCC3	57.2	58.5	83.3	92.6	81.0	114.2	129.3	63.8*	122.4	39.0	2.22
CCCCCCN1C=CC(=C/C=C(\C#N)C(=O)OCC)C=C1	100.2	96.5	110.6	120.2	100.3	·	·	·	·	·	·
CNc1nc(N)c([N+](=O)[O-])c(Nc2ccc(Cl)cc2)n1	·	·	·	·	·	·	·	·	·	·	·	s288c autofl DR=0.05;TORC1 bypass gr=3
O=C(/C=C/c1ccc(Cl)cc1)c1cccnc1	57.7	40.1	93.8	87.8	55.3	111.2	108.3	100.4	111.2	94.0	·
Cc1ccc(C(=O)N2c3ccccc3NC(=O)C2C)cc1 (stereo not given)	103.2	101.6	247.5*	212.3*	·	·	·	·	·	·	·

Source: PubChem BioAssay (NMMLSC)
